Data on 10 compounds can be found in PubChem BioAssay.

A short description of the assay: JC-1 mitochondrial signal, unstimulated HepG2 cells – cell-based, JC-1 fluorescence, 24 h, 100 nL compound, profiling panel (AID 1167). Note: test concentration not given here. To be noted: HepG2 mitochondrial potential, higher = more signal.
The compound `CN(C)C(=O)[C@@]1(Cc2ccccc2CN=[N+]=[N-])N=C(c2ccc(OCCCO)cc2)O[C@H]1c1ccccc1CN=[N+]=[N-]` came in with a z-score of 1.11.
Next, `CCCNC(=O)[C@@]1(c2ccc([N+](=O)[O-])cc2)CC(=O)N(C2CCCCC2)[C@@H]1c1ccc(CO)cc1`: 0.536; `CC(C)N1C(=O)C[C@@](C(=O)NCCCN(C)C)(c2ccc([N+](=O)[O-])cc2)[C@H]1c1ccc(CO)cc1`: -0.459.
Next, `O=C1N(Cc2ccccc2)Cc2ccccc2[C@@H]2OC(c3ccc(OCCCO)cc3)=N[C@]12CCS(=O)(=O)c1ccccc1`: -0.565.
The figure for `COC(=O)[C@@]1(Cc2ccc(OC)cc2)[C@@H]2C(=CC(=O)[C@H]2CC(=O)C(=O)N(C)C)CN1C(=O)c1ccccc1` is 0.607; for `COc1ccc([Si](C)(C)[C@@H]2[C@@H](CC(=O)N3Cc4ccccc4C[C@H]3CO)O[C@]3(C(=O)N(C)c4ccccc43)[C@H]2C)cc1` it is -0.682.
Regarding `C=C[C@@H](COC(C)=O)N(C(=O)OC(C)(C)C)S(=O)(=O)c1ccc(Br)cc1`, the z-score worked out at 0.515.
Next, `C=CCOC(=O)[C@H]1[C@@H]2C(=O)O[C@@H](c3ccccc3)[C@@H](c3ccccc3)N2[C@@H](c2ccc(OCCOC(=O)[C@@H]3C[C@@H]4C(=O)N[C@@H](CCCCNC(C)=O)C(=O)N4[C@@H]3c3ccc(O)cc3)cc2)[C@]12C(=O)Nc1ccc(I)cc12`: -1.03.
Regarding `O=c1n(-c2ccccc2)c(=O)n2n1CC(COc1ccccc1)=C([C@H](O)CCc1ccccc1)[C@@H]2CO`, the z-score is -1.2.
The figure for `CN(C)C(=O)[C@]1(CCS(=O)(=O)c2ccccc2)N=C(c2ccc(OCCCO)cc2)O[C@@H]1c1ccccc1N=[N+]=[N-]` is 0.621.
